ALDH1A1 inh: blocks purified human ALDH1A1 activity. P00352. hit rate 7.3% among 220,000. Purified ALDH1A1, NADH fluorescence, propionaldehyde substrate. Potency, µM (titrated, usually from 75.3 µM), most hits filed as inhibitors. AID 1030
Target sequence (P00352 whole entry, looked up): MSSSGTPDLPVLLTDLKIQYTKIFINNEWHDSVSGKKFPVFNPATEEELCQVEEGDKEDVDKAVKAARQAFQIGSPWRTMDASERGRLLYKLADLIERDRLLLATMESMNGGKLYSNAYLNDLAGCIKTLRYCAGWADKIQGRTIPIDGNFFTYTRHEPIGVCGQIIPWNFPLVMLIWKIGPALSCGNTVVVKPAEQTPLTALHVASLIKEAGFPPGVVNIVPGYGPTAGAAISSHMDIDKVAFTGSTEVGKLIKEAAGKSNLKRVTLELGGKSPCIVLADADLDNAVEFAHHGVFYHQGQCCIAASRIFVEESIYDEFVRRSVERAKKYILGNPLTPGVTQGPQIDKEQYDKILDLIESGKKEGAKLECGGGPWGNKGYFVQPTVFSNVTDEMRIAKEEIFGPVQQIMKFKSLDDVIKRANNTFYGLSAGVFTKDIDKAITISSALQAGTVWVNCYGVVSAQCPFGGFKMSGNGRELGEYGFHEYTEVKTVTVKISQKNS
Tau fibril FP: blocks human tau fibril formation measured by polarization. P10636. K18 P301L tau heparin fibrillization, Alexa594 FP, 6 h. AID 1468. Potency, µM (highest dose often 57.7 µM), most hits filed as inhibitors. hit rate 0.39% among 280,000; active = well fitted curve in the direction sought with a large enough effect; inconclusive = small, poorly fitted or top-dose-only effect, or another doubt; inactive = no such curve, though single readings can be large; an effect the other way counts as inactive or inconclusive; note: nearly all actives have a fitted effect of over 55% in size
Target sequence (P10636 561-689 P618L limits assumed): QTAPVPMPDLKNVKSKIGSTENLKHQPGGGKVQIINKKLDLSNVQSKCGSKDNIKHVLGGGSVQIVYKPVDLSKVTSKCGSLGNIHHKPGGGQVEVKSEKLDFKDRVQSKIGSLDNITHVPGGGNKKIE
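Human K18 P301L fragment (15 uM unlabeled plus 0.24 uM Alexa 594-labeled) in 100 mM sodium acetate pH 7 with compound, aggregation induced by 20 uM heparin for 6 hr at 37 C. ThT (30 uM) added for 1 hr, then Alexa 594 FP read.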
Tau fibril ThT: tau fibrillization inhibition (ThT binding); P10636; recombinant tau K18 P301L, heparin-induced fibrillization, ThT fluorescence; Potency, µM (highest dose often 57.4 µM), most hits filed as inhibitors; hit rate 2.1% among 270,000; AID 1460; active = well fitted curve in the direction sought with a large enough effect; inconclusive = small, poorly fitted or top-dose-only effect, or another doubt; inactive = no such curve, though single readings can be large; an effect the other way counts as inactive or inconclusive; note: nearly all actives have a fitted effect of over 55% in size
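Fibril formation assay: tau K18 P301L at 15 uM with trace Alexa 594 label, heparin inducer 20 uM, pH 7 sodium acetate buffer, 37 C for 6 hr; endpoint ThT signal.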
Tau fluor cs: counter-screen for tau fibril formation inhibitors | tau K18 P301L Alexa594 fluorescence, heparin fibrillization | Potency, µM (series often up to 57.7 µM) | hit rate 0.93% among 280,000 | AID 1463; active = well fitted curve in the direction sought with a large enough effect; inconclusive = small, poorly fitted or top-dose-only effect, or another doubt; inactive = no such curve, though single readings can be large; an effect the other way counts as inactive or inconclusive; note: nearly all actives have a fitted effect of over 55% in size
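Human tau K18 P301L (15 uM unlabeled, 0.24 uM Alexa 594-labeled) in 100 mM sodium acetate pH 7 with 20 uM heparin, 6 hr at 37 C. ThT 30 uM added, 1 hr ambient; Alexa 594 FP and total fluorescence read at 555/632 nm.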
JMJD2E inh: JMJD2E (human) inhibition; B2RXH2; JMJD2E catalytic domain, FDH-coupled NADH fluorescence (FDH is formaldehyde dehydrogenase); Potency, µM (titrated, usually from 57.1 µM), most hits filed as inhibitors; hit rate 1.6% among 230,000; note: nearly all actives have a fitted effect of over 50% in size
HPGD block: inhibitors of human 15-hydroxyprostaglandin dehydrogenase (HPGD); P15428; purified HPGD, NADH fluorescence kinetic, PGE2 substrate; Potency, µM, actives largely listed as inhibitors; hit rate 4.3% among 150,000; AID 894
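20 nM HPGD preincubated 15 min at room temperature with compound in 50 mM Tris-HCl pH 8, 0.01% Tween 20. Started with 1 mM NAD+ and 30 uM prostaglandin E2; NADH fluorescence (360/450 nm) read 5 times over 30-s intervals, last minus first.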
A number is an active result; [ ] = remark or other dose. Sampled rows, rich in hits. Any-hit rate of the full collection: about 9.9%. Unless noted, calls come from the whole dose curve; as a rule, active = well fitted inhibition curve with a large enough effect (not every such curve was filed as active); inconclusive = small, poorly fitted or top-dose-only effect, or another doubt; inactive = no such curve, though single readings can be large or run the other way.

COc1ccc(-n2nc(C(=O)NCC(=O)N3CCN(c4ccccn4)CC3)c3ccccc3c2=O)cc1OC was read as ALDH1A1 inh inactive, Tau fibril FP inactive, Tau fibril ThT inactive, Tau fluor cs inactive and JMJD2E inh inactive.
For CCOc1ccccc1N1CCN(S(=O)(=O)c2ccc(C3CCCCC3)cc2)CC1 the results were Tau fibril FP inactive, Tau fibril ThT inactive and Tau fluor cs inactive.
Screening C=CCn1c(SCC(=O)NCC2CCCO2)nnc1-c1ccccc1 (centres undefined) returned ALDH1A1 inh inactive, Tau fibril FP inactive, Tau fibril ThT inactive, Tau fluor cs inactive and JMJD2E inh inactive.
Screening CCCCCOC(=O)C1=C(C)Nc2nnnn2C1c1ccccc1Cl (centres undefined) returned ALDH1A1 inh 2µM, Tau fibril FP inactive, Tau fibril ThT inactive, Tau fluor cs inconclusive, JMJD2E inh inactive and HPGD block inactive.
O=C(/C=C/c1ccccc1)NCc1ccco1 was read as ALDH1A1 inh 6µM, Tau fibril FP inactive, Tau fibril ThT inactive, Tau fluor cs inactive and JMJD2E inh inactive.
Cc1ccc(S(=O)(=O)NCC(=O)N(CCc2ccccc2)CC(=O)NCc2ccco2)cc1 was read as ALDH1A1 inh 28.2µM, Tau fibril FP inactive, Tau fibril ThT inactive, Tau fluor cs inactive, JMJD2E inh inactive and HPGD block inactive.
For CC1CCCN(S(=O)(=O)c2ccc(NC(=O)c3cccc(-n4cnnn4)c3)cc2)C1 (centres undefined) the results were ALDH1A1 inh inconclusive, Tau fibril FP inconclusive, Tau fibril ThT inactive, Tau fluor cs inconclusive, JMJD2E inh inactive and HPGD block 28µM.
For Cc1ccc2c(c1)C(=O)C(=O)N2Cc1ccc(OCCC(C)C)cc1 the results were Tau fibril FP inactive, Tau fibril ThT inactive and Tau fluor cs inactive.
Screening COCC(C)NC(=O)c1cccc([N+](=O)[O-])c1 (centres undefined) returned ALDH1A1 inh inactive, Tau fibril FP inactive, Tau fibril ThT inactive, Tau fluor cs inactive and JMJD2E inh inactive.
`CC(=O)N(CC(=O)O)c1ccccc1` gave ALDH1A1 inh inactive, Tau fibril FP inactive, Tau fibril ThT inactive, Tau fluor cs inactive, JMJD2E inh inactive and HPGD block inactive.
Screening N=C(N)S[C@H]1c2ccccc2-c2cc([N+](=O)[O-])ccc21 returned ALDH1A1 inh inactive[13.5 µM] and HPGD block inactive.
For COc1ccc(-c2nnc(SCC(=O)c3ccc([N+](=O)[O-])cc3)o2)cc1OC the results were Tau fibril FP inactive, Tau fibril ThT inconclusive and Tau fluor cs inactive.
For CN(Cc1cccc2ccccc12)Cc1cccc2ccccc12 the results were ALDH1A1 inh inactive[13.5 µM] and HPGD block inactive.
`COC(=O)c1ccc(NC(=O)CNc2ccccc2)cc1` gave ALDH1A1 inh 22.4µM, Tau fibril FP inactive, Tau fibril ThT inconclusive, Tau fluor cs inconclusive and JMJD2E inh inactive.
Screening CCN(CC)CCOC(=O)c1ccc(NC(=O)Cn2ncc3c2-c2cc(C)ccc2OC3)cc1 returned Tau fibril FP inactive, Tau fibril ThT inactive and Tau fluor cs inactive.
Screening O=C(CSc1nnnn1-c1ccccc1F)NNC(=O)c1ccco1 returned ALDH1A1 inh 14µM, Tau fibril FP inactive, Tau fibril ThT inactive, Tau fluor cs inactive and JMJD2E inh inactive.
Screening CCn1cc(C(=O)N2CCN(c3cc(C)ccc3C)CC2)c(=O)c2cc(S(=O)(=O)N3CCCCC3)ccc21 returned Tau fibril FP inactive, Tau fibril ThT inactive and Tau fluor cs inactive.
For COc1ccc(C(=O)c2c(N)c(-c3nc(-c4ccc(OC)cc4)cs3)c3ccccn23)cc1 the results were Tau fibril FP inactive, Tau fibril ThT inconclusive and Tau fluor cs inconclusive.
`Cc1ccc2c(c1)Cc1c(nc(-c3ccc(Cl)cc3)nc1SCC(=O)N1CCCCC1)O2` gave Tau fibril FP inactive, Tau fibril ThT inactive and Tau fluor cs inactive.
Screening COc1ccc(S(=O)(=O)/N=C2/NC(=O)/C(=C\c3cc(OC)c(OC)cc3[N+](=O)[O-])S2)cc1 returned ALDH1A1 inh inconclusive, Tau fibril FP inactive, Tau fibril ThT 22.4µM, Tau fluor cs inconclusive, JMJD2E inh inactive and HPGD block 5.01µM.
For Cc1ccc(CNS(=O)(=O)c2cc3c(cc2Cl)NC(=O)CO3)o1 the results were Tau fibril FP inactive, Tau fibril ThT inactive and Tau fluor cs inactive.
CC1(C)S[C@@H]2[C@H](NC(=O)C3(N)CCCCC3)C(=O)N2[C@@H]1C(=O)O was read as ALDH1A1 inh inactive[13.5 µM] and HPGD block inactive.
Cc1cnc(CNc2ncnc3ccc(-c4ccccc4C#N)cc23)cn1 was read as ALDH1A1 inh inactive, Tau fibril FP inactive, Tau fibril ThT inactive, Tau fluor cs inactive, JMJD2E inh inconclusive and HPGD block inactive.
For O=C1CC(Cc2ccccc2)C(=O)N1CCc1ccc2c(c1)OCO2 (centres undefined) the results were ALDH1A1 inh 17.8µM, Tau fibril FP inactive, Tau fibril ThT inactive, Tau fluor cs inactive, JMJD2E inh inactive and HPGD block inactive.
COC(=O)C1=C(C)N(CCc2ccc(OC)c(OC)c2)C(=O)/C1=C\c1ccc(O)cc1 was read as ALDH1A1 inh 25µM, Tau fibril FP inactive, Tau fibril ThT inconclusive, Tau fluor cs inactive, JMJD2E inh inactive and HPGD block inactive.
`COCc1cc(CN2CCCC2)c(O)c2ncccc12` gave ALDH1A1 inh inactive, Tau fibril FP inactive, Tau fibril ThT inconclusive, Tau fluor cs inactive, JMJD2E inh 3.5µM and HPGD block inactive.
`COc1ccc2ncc3c(-c4ccc(C)c(C)c4)nn(CC(=O)NC4CCCCC4)c3c2c1` gave Tau fibril FP inconclusive, Tau fibril ThT inactive and Tau fluor cs inactive.
For COc1cc(OC)c(NC(=O)Nc2cccc(OCc3cc(=O)n4ccccc4n3)c2)cc1Cl the results were Tau fibril FP inactive, Tau fibril ThT inconclusive and Tau fluor cs 6.3µM[quencher].
`Cc1ccc(/C=C(\CCC(=O)O)c2nc3ccccc3s2)cc1[N+](=O)[O-]` gave ALDH1A1 inh inconclusive, Tau fibril FP inactive, Tau fibril ThT inconclusive, Tau fluor cs inactive, JMJD2E inh inactive and HPGD block inactive.
For O=C(CSc1ncnc2sc3c(c12)CCCCC3)NCc1ccco1 the results were ALDH1A1 inh 8.91µM, Tau fibril FP inactive, Tau fibril ThT inactive, Tau fluor cs inactive, JMJD2E inh inconclusive and HPGD block 10µM.
`CCOc1cc2c(cc1OCC)C(c1ccccc1OC)OC(=O)C2` (centres undefined) gave ALDH1A1 inh 11µM, Tau fibril FP inactive, Tau fibril ThT inactive, Tau fluor cs inactive, JMJD2E inh inconclusive and HPGD block inactive.
Cc1ccc(C2=NN(CC(=O)NC(C)c3ccccc3)C(=O)CC2)cc1 (centres undefined) was read as Tau fibril FP inactive, Tau fibril ThT inactive and Tau fluor cs inactive.

Compound activity: PubChem BioAssay, National Center for Advancing Translational Sciences (NCATS)
